Results reported in the supplement of paper PMC11383364.
Where “and” joins values, the source holds several entries; their conditions need not be identical. Identical values can stand only once.

Test system: SUM149
Test: percent difference in area under dose-response curve of relative cell number, RPMI vs HPLM; higher = drug relatively more effective in HPLM than RPMI (negative = less effective in HPLM)
Conditions: treatment time: 72 h; dose range: 10-point, 1 nM to 20 µM; media compared: RPMI vs HPLM

Row | Compound | percent difference in area under dose-response curve
1 | CN(C)CC[C@H](CSc1ccccc1)Nc1ccc(S(=O)(=O)NC(=O)c2ccc(N3CCN(Cc4ccccc4-c4ccc(Cl)cc4)CC3)cc2)cc1[N+](=O)[O-] | -4.67% and 1.88%
2 | O=C(O)c1ccc2c(c1)nc(Nc1cccc(Cl)c1)c1ccncc12 | 0.753%
3 | O=C(O)c1ccc(-c2c[nH]c3ncc(-c4ccccc4)cc23)cc1C1CCCC1 | -9.42%
4 | C/C=C/C/C=C/CCC(=O)[C@H]1O[C@H]1C(N)=O [Cerulenin] | -9.61%
5 | CC(C)NCCCn1c(Sc2cc3c(cc2I)OCO3)nc2c(N)ncnc21 | -28.4%
6 | Cn1cc(CNCC2CCN(c3ncc(C(=O)NO)cn3)CC2)c2ccccc21 | -19.7%
7 | CC1(C)CCC2=C(O1)c1ccccc1C(=O)C2=O [beta_Lapachone] | 0.097%
8 | COc1cc([C@@H]2c3cc4c(cc3[C@@H](O[C@@H]3O[C@@H]5CO[C@@H](c6cccs6)O[C@H]5[C@H](O)[C@H]3O)[C@H]3COC(=O)[C@H]23)OCO4)cc(OC)c1O [Teniposide] | -42.7%
9 | Nc1ccc(-c2ccc3ncc4ccc(=O)n(-c5cccc(C(F)(F)F)c5)c4c3c2)cn1 [Torin_2] | -2.02%
10 | O=C(Nc1cccc(Cl)c1)Nc1ncc(CCNc2ncnc3ccsc23)s1 [SNS314_Mesylate] | -24.4%
11 | CC1(C)CCC(c2ccc(Cl)cc2)=C(CN2CCN(c3ccc(C(=O)NS(=O)(=O)c4ccc(N[C@H](CCN5CCOCC5)CSc5ccccc5)c(S(=O)(=O)C(F)(F)F)c4)cc3)CC2)C1 | -1.13% and -0.0577%
12 | COc1cccc(-c2cc(F)ccc2[C@H]2Cc3nc(N)nc(C)c3C(=O)N2)n1 | -28.8%
13 | CC(/C=C/C(=O)NO)=C\[C@@H](C)C(=O)c1ccc(N(C)C)cc1 [Trichostatin_A] | -9.24%
14 | Cc1ccc(NC(=O)c2ccc(CN3CCN(C)CC3)cc2)cc1Nc1nc(-c2cccnc2)cs1 [Masitinib] | -3.29%
15 | Cc1cc(Nc2cc(N3CCN(C)CC3)nc(/C=C/c3ccccc3)n2)n[nH]1 | -2.84%
16 | CNc1nc(-c2ccc3c(N)n[nH]c3c2)cc(N2C[C@@H](C(=O)NC3CCCCC3)CC[C@H]2C)n1 | -4.83%
17 | COc1cc2c(cc1O)CC[C@@H]1[C@@H]2CC[C@]2(C)[C@@H](O)CC[C@@H]12 [2_Methoxyestradiol] | 6.52%

Row | Compound | percent difference in area under dose-response curve
18 | O=C(Nc1cccc(C(F)(F)F)c1)Nc1cc(S(=O)(=O)NC2CC2)ccc1-c1ccsc1 | -8.01%
19 | CC1(C)C(N(O)C(=O)Nc2ccc(Cl)cc2)N(c2ccc(Cl)cc2)C(=O)N1CC(=O)NN=CC=Cc1ccc([N+](=O)[O-])o1 (centres undefined) [Eeyarestatin_I] | -5.38%
20 | Cc1cn(-c2cc(NC(=O)c3ccc(C)c(Nc4nccc(-c5cccnc5)n4)c3)cc(C(F)(F)F)c2)cn1 [Nilotinib] | -3.16%
21 | O=C(Nc1cccnc1)N1CCC(Cc2cccc(Oc3ccc(C(F)(F)F)cn3)c2)CC1 | -4.77%
22 | C#CC[C@H](c1nc2cc(Cl)ccc2c(=O)n1Nc1ccccc1)N(CCCN)C(=O)c1cccc(Cl)c1F | -7.78%
23 | COc1cc(O)c(CC=C(C)C)c(O)c1C(=O)/C=C/c1ccc(O)cc1 [Xanthohumol] | -9.86%
24 | CS(=O)(=O)N1CCc2c(-c3cnc(N)nc3)nc(N3CCOCC3)nc21 | -3.59%
25 | c1ccc(Cn2c(-c3ccc(OC[C@H](C4CCNCC4)n4c(-c5ccccc5)nc5ccccc54)cc3)nc3ccccc32)cc1 [Deltarasin] | -7.63%
26 | Cc1ccccc1C(C(=O)NC1CCCC1)N(C(=O)Cn1cnc2ccccc21)c1cccc(F)c1 (centres undefined) | -1.67%
27 | OCCN(CCO)c1nc(N2CCCCC2)c2nc(N(CCO)CCO)nc(N3CCCCC3)c2n1 [Dipyridamole] | 2.66%
28 | CSc1cccc(Nc2ncc3cc(-c4c(Cl)cccc4Cl)c(=O)n(C)c3n2)c1 | 11.7%
29 | CC1=CC(=O)c2ccccc2C1=O [Menadione] | -3.63%
30 | O=C(c1ccc(OCCN2CCCCC2)cc1)c1c(-c2ccc(O)cc2)sc2cc(O)ccc12 [Evista] | 2.48%
31 | C=CCc1cccc(/C=N/NC(=O)CN2CCN(Cc3ccccc3)CC2)c1O | -12.9%
32 | C=CC(=O)N1CCC[C@@H](n2nc(-c3ccc(Oc4ccccc4)cc3)c3c(N)ncnc32)C1 | 7.26%
33 | O=C(O[C@@H]1Cc2c(O)cc(O)cc2O[C@@H]1c1cc(O)c(O)c(O)c1)c1cc(O)c(O)c(O)c1 [_Epigallocatechin_gallate] | 3.46%
34 | CC1(C)C=C(CN2C/C(=C\c3ccc(F)cc3)C(=O)/C(=C/c3ccc(F)cc3)C2)C(C)(C)N1O | 2.04%
